This note sets out measurements from PubChem BioAssay (NCATS).

Active and inactive are the calls of the source. Calls come from the whole dose curve; as a rule, active = well fitted activation curve with a large enough effect; inconclusive = small, poorly fitted or top-dose-only effect; inactive = flat fitted curve, though single readings scatter.

The assay is described as follows: Confirmation and Secondary Assay for Modulators of Hemoglobin Beta Chain Splicing at IVS2 705 locus (AID 930).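 Note: HeLa cells stably expressing the EGFP-705 splicing reporter; GFP fluorescence per well restored by corrected splicing of the IVS2-705 intron in EGFP; % of control where 0% means no effect.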 The note with it: HeLa EGFP-705 splicing reporter, GFP fluorescence, 48 h; series mostly up to 46.1 µM; activation: at the top concentration. In short, it runs like this: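 Per-well GFP, captured at 1 x 8 µm resolution with 488 nm excitation, served as the read-out for HeLa EGFP-705 cells incubated 2 days with test compound versus DMSO.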
With `C=C1C(=O)C23C(O)C1CCC2[C@]12COC3(O)C(O)C1C(C)(C)CC[C@H]2O` (stereo not given in full), the “activation” value was 2.59% (inactive).
Regarding `CC(CCC(=O)O)C1CCC2C3C(=O)CC4CC(=O)CC[C@@]4(C)C3CC(=O)[C@]12C` (stereo not given in full), the “activation” value was 0.916% (inactive).
For the compound `CSCCC(N)C(=O)NC(CC(C)C)C(=O)NC(Cc1ccccc1)C(=O)O` (stereo not given), the “activation” value is 0.868% [at 38.3 µM] (inactive).
For the compound `CC(=O)c1ccc[nH]1`, the “activation” value is 1.33% [at 38.3 µM] (inactive).
As for `Cc1onc(-c2c(Cl)cccc2Cl)c1C(=O)NC1C(=O)N2C1SC(C)(C)C2C(=O)O` (stereo not given), the “activation” value was 1.65% (inactive).
Turning to `COc1ccc(-c2cc(=O)c3cc(OC)ccc3o2)cc1`, the “activation” value was 1.57% [at 38.3 µM] (inactive).
Take `COc1cc2ccc(=O)oc2c(OC)c1OC`: the “activation” value was 1.48% (inactive).
Consider `Cc1cc(O)c(C)c(O)c1C(=O)O`, for which the “activation” value was 3.03% (inactive).
With `C=C1c2cccc(O)c2C(O)=C2C(=O)[C@]3(O)C(O)=C(C(N)=O)C(=O)C(N(C)C)C3C(O)C12` (stereo not given in full), the “activation” value was 1.47% (inactive).
To `C[C@@]12CCC(OC(=O)c3ccccc3)CC1CCc1ccccc12` (stereo not given in full) belongs 0.449% [at 38.3 µM] (inactive).
As to `COC1=CC(=O)C=C(OC)C1=O`, the “activation” value is 2.54% (inactive).
Consider `Nc1nc(=O)n(C2OC(CO)C(O)C2O)cc1Cl` (stereo not given), for which the “activation” value was 1.02% [at 38.3 µM] (inactive).
To `Oc1ccc2c(c1)OCC1c3cc4c(cc3OC21)OCO4` (stereo not given) belongs 1.33% (inactive); to `CO[C@@]1(NC(=O)Cc2cccs2)C(=O)N2C(C(=O)O)=C(COC(N)=O)CSC21` (stereo not given in full), 2.47% (inactive).
Regarding `COc1cc2c(cc1OC)C(=O)OC2`, the “activation” value is 0.0172% [at 38.3 µM] (inactive).
In the case of `C=C1C([C@@]2(C)C(OC(C)=O)CC(=O)O[C@@](C)(COC(C)=O)C2CC(=O)OC)C(OC=O)C(OC(=O)C(O)C(C)CC)[C@]2(C)C(c3ccoc3)CC(=O)C12O` (stereo not given in full), the “activation” value is -0.267% (inactive).
The value for `CC(=O)OCC(=O)[C@@]1(O)CCC2C3CCC4=CC(=O)CC[C@]4(C)C3C(=O)C[C@]21C` (stereo not given in full) was 1.2% (inactive).
Turning to `COC(=O)C1OC(=O)C2OC23[C@]2(C)C(OC(C)=O)CC4C(C)(C)C(=O)CC[C@]4(C)C2CC[C@@]13C` (stereo not given in full), the “activation” value is 0.312% [at 38.3 µM] (inactive).
As for `O=C(O)C(S)[C@@H](S)C(=O)O` (stereo not given in full), the “activation” value is 2.27% (inactive).
As for `O=c1c(-c2ccc(O)cc2)coc2c(C3OC(CO)C(O)C(O)C3O)c(O)ccc12` (stereo not given), the “activation” value is -1.55% (inactive).
With `COC(=O)c1c(C)cc(O)cc1O`, the “activation” value was -0.337% [at 38.3 µM] (inactive).
To `Cc1cc(=O)oc2cc(O)c(O)cc12` belongs 1.5% [at 38.3 µM] (inactive); to `O=C(O)c1cc2ccccc2[nH]1`, 1.35% (inactive); to `COC(=O)CC1[C@@]2(C)C[C@]34OC5(C)OC6(C7CC(=O)OC(c8ccoc8)[C@]7(C)CCC6(O5)[C@]13C)C(OC(C)=O)[C@]4(OC(C)=O)C2OC(C)=O` (stereo not given in full), 0.625% [at 38.3 µM] (inactive).
Take `Nc1ncnc2c1[nH]c(=O)n2C1CC(O)C(CO)O1` (stereo not given): the “activation” value was 0.977% [at 38.3 µM] (inactive).
Consider `O=C(O)/C=C/C=C/c1ccccc1`, for which the “activation” value was 1.32% [at 38.3 µM] (inactive).
To `CC1CC2C3CCC4=CC(=O)C=C[C@@]4(C)[C@]3(F)C(O)C[C@]2(C)[C@]1(O)C(=O)COP(=O)(O)O` (stereo not given in full) belongs 0.915% (inactive); to `CCC1OC(=O)C(C)[C@@H](O[C@H]2C[C@@](C)(OC)C(O)C(C)O2)C(C)[C@@H](O[C@@H]2OC(C)CC(N(C)C)C2O)[C@@](C)(O)CC(C)C2NC(COCCOC)O[C@H](C2C)[C@@]1(C)O` (stereo not given in full), 2.56% (inactive); to `CC1O[C@@H](O[C@@H]2C(O)C[C@H](O[C@@H]3C(O)C[C@@H](OC4CC[C@@]5(C)C6CC[C@]7(C)C(C8=CC(=O)OC8)CC[C@@]7(O)C6CC[C@@H]5C4)OC3C)OC2C)CC(O)[C@H]1O` (stereo not given in full), 0.615% (inactive).
Consider `NC1C(O)OC(CO)[C@@H](O)[C@@H]1O[C@H]1O[C@@H](C(=O)O)C(O)C(O)C1O` (stereo not given in full), for which the “activation” value is -0.649% [at 38.3 µM] (inactive).
For the compound `COc1cc(OC)c2c(=O)c(-c3ccccc3)c(C)oc2c1OC`, the “activation” value was 0.744% [at 38.3 µM] (inactive).
To `CC1(C)CC[C@]2(C(=O)O)CC[C@@]3(C)C(=CCC4[C@@]5(C)CCC(O)C(C)(C)C5CC[C@@]43C)C2C1` (stereo not given in full) belongs 2.33% (inactive); to `NC(=O)c1ccc[n+]([C@@H]2OC(COP(=O)([O-])OP(=O)(O)OCC3OC(n4cnc5c(N)ncnc54)C(O)C3O)C(O)C2O)c1` (stereo not given in full), 1.73% (inactive).
On to `CC1CC[C@@]23CCC4(C)[C@@]5(C)CCC6C(C)(C)C(=O)CC[C@@]6(C)C5C=C[C@@]4(OC2=O)C3C1C` (stereo not given in full), for which the “activation” value is 1.42% [at 38.3 µM] (inactive).
Regarding `Nc1ncnc2c1nc(Br)n2C1OC(CO)C(O)C1O` (stereo not given), the “activation” value was -0.251% [at 38.3 µM] (inactive).
The value for `CN(N=O)C(=O)N[C@H]1C(O)C(O)C(CO)O[C@@H]1O` (stereo not given in full) was -0.346% (inactive).
`C[C@]12CCC(=O)C=C1CCC1C2C(O)C[C@]2(C)C1CC[C@]2(O)C(=O)COC(=O)CCC(=O)O` (stereo not given in full): the “activation” value is 1.54% (inactive).
Regarding `Nc1nc2c(ncn2C2CC(O)C(CO)O2)c(=O)[nH]1` (stereo not given), the “activation” value was -0.113% [at 38.3 µM] (inactive).
As for `COc1cc(C(C)=O)cc(OC)c1O`, the “activation” value is 0.523% [at 38.3 µM] (inactive).
Regarding `Cn1c(=O)[nH]c(=O)c2[nH]cnc21`, the “activation” value was 0.649% (inactive).
